Results: PubChem BioAssay (NCI)
This is part of a sample that, as a whole, favours compounds with a hit. Of some 83,000 tested, about 20% had one in any assay.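 Single-concentration screen, 48 h exposure, 96-well plates. Endpoint: percent growth. Below 10 = active.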 A number with no mark means an inactive call. Active and inactive are the calls of the source.

What follows are compounds tested on MOLT-4 leukemia (assay: NCI-60 one-dose screen, 48 h (100 = growth as untreated, 0 = no growth, -100 = all killed)). Settings: 10 µM unless noted.

For `COc1cc(/C=C2\CN(S(=O)(=O)c3ccccc3)C/C(=C\c3cc(CN4CCCCC4)c(O)c(OC)c3)C2=O)cc(CN2CCCCC2)c1O`, which growth is on record?
Its growth is -20.6% (active).

How did the growth turn out when `O=C(N/N=C/c1cc(Cl)ccc1O)c1ccccc1Nc1ccnc(C(F)(F)F)c1` was run?
Its growth is 55%.

`COc1cc(OC)c(C(=O)C(CN(C)C)CN(C)C)cc1OC` was tested. Which growth did it give?
The growth was -39.8% (active).

`CCOc1cccc(/C=N/NC(=O)c2cccc(Nc3ccnc(C(F)(F)F)c3)c2)c1O` was tested. Which growth did it give?
Its growth is 18.2%.

`O=C1/C(=C/c2ccc(O)c(O)c2)COc2ccc(-c3ccccc3)cc21` was tested. Which growth did it give?
Its growth is 10.9%.

How did the growth turn out when `CCN1C(=O)N(CC)C2C1NC(=S)N2/N=C/c1ccc(OC)cc1` (centres undefined) was run?
Its growth is 47.7%.

How did the growth turn out when `Cc1ccc2c(=O)cc(C(=O)Nc3sc4c(c3C(=O)NCc3cccnc3)CCCC4)oc2c1C` was run?
Its growth is 90.3%.

With `CCOC(=O)CC1CSC(Nc2ccccc2)=N1` (centres undefined) as the compound, how does the growth read?
Its growth is 101%.

`Nn1c(=O)c(=O)[nH]c2c(cnn2-c2ccccc2)c1=O` was tested. Which growth did it give?
The growth was 101%.

`Nc1[nH]n2cc(-c3ccc(F)cc3)nc2c1N=Nc1ccc(S(N)(=O)=O)cc1` was tested. Which growth did it give?
The growth was 85.8%.

For `Cn1cc(-c2csc(-c3c[nH]c4ccc(F)cc34)n2)c2ccnc(Cl)c21`, which growth is on record?
The growth was 64.9%.

Which growth does the source give for `Cc1nc2c(c(=O)[nH]1)C(c1ccccc1)c1ccc3ccccc3c1O2` (centres undefined) here?
Its growth is 41%.

How did the growth turn out when `C=C(C)[C@@H]1CC[C@]2(C(N)=O)CC[C@]3(C)[C@H](CC[C@@H]4[C@@]5(C)CC[C@H](OCCC#N)C(C)(C)[C@@H]5CC[C@]43C)[C@@H]12` was run?
Its growth is 70%.

Which growth does the source give for `N#Cc1c(Nc2ccc(N3CCOCC3)cc2)nc(SCC(=O)c2ccc(Br)cc2)nc1-c1ccccc1` here?
The growth was 99.2%.

With `O=C(NNC(=O)c1ccc(NC(=O)c2ccccn2)cc1)Nc1ccc2ccccc2c1` as the compound, how does the growth read?
Its growth is 108%.

With `CC(=O)OC[C@]12CC[C@@H]([C@@H](C)c3nnc(-c4ccncc4)o3)[C@@H]1[C@H]1CC[C@@H]3[C@@]4(C)CC[C@H](OC(C)=O)C(C)(C)[C@@H]4CC[C@@]3(C)[C@]1(C)CC2` as the compound, how does the growth read?
Its growth is 57.2%.

With `CCN(CC)Cc1cc(Nc2ccnc3cc(Cl)ccc23)ccc1O` as the compound, how does the growth read?
The growth was 100%.

For `COc1ccc(/C=C/C(c2cc(OC)c(OC)c(OC)c2)n2cncn2)cc1` (centres undefined), which growth is on record?
Its growth is 39.4%.

`Cc1ccc(C)c2c(C)c(C(=O)Nc3cccc(-n4cccn4)c3)oc12` was tested. Which growth did it give?
Its growth is 42.2% [50 µM].

Which growth does the source give for `COc1ccc(/C=C/C(c2cc(OC)c(OC)c(OC)c2)n2ccnc2)cc1O` (centres undefined) here?
The growth was 31.9%.

How did the growth turn out when `O=S(=O)(NCCCNc1nccc(-c2c(-c3cccc(F)c3)nc3occn23)n1)c1ccc(F)cc1` was run?
The growth was 8.3% (active).

`Cn1cc(-c2ccc(-c3cn(C)c4ccc(Cl)cc34)[nH]2)c2cc(Cl)ccc21` was tested. Which growth did it give?
The growth was 19.1%.

`S=C(c1ccc2c(c1)OCO2)N1CCN(c2cccc(Cl)c2)CC1` was tested. Which growth did it give?
The growth was 30.9%.

How did the growth turn out when `O=C(O)c1ccc(-c2ccc(/C=N/Nc3nc(Nc4ccccc4)nc(N4CCCCC4)n3)o2)cc1` was run?
The growth was 79.9%.

Which growth does the source give for `COc1cccc(Nc2ncnc3cc(NC(=O)CCl)ccc23)c1` here?
The growth was -31% (active).

How did the growth turn out when `COc1ccc(-c2n[nH]c(=O)c3nc(NC(=S)Nc4ccc(Oc5ccccc5)cc4)sc23)cc1` was run?
The growth was 96.9%.

`COc1ccc(C(=O)N2c3ccccc3Sc3ccccc32)c(C(F)(F)F)c1` was tested. Which growth did it give?
The growth was 15.1%.

With `C#CCNC(=O)[C@]1(C)CCC[C@@]2(C)[C@H]1CC=C1C=C(C(C)C)CC[C@@H]12` as the compound, how does the growth read?
Its growth is 87.9%.

`O=C(CCCCCNC(=O)c1cc(=O)c(O)co1)Nc1ccccc1` was tested. Which growth did it give?
The growth was 106%.

Which growth does the source give for `CNC1=CC(=O)c2c(C(=O)OC)c(C)[n+]([O-])c(C)c2C1=O` here?
The growth was 95.6%.

With `O=C1/C(=C\c2ccccn2)c2ccccc2N1c1c(Cl)cccc1Cl` as the compound, how does the growth read?
Its growth is 3.48% (active).

Which growth does the source give for `COc1cc(OC)cc(-c2ccc(-c3ccc(C(=N)N)o3)o2)c1` here?
Its growth is 31.4%.

For `C#CCOc1cccc(-c2ncnc3cc(NC(=O)C=C)ccc23)c1`, which growth is on record?
The growth was 30.8%.

With `COc1ccc(-c2nn(-c3ccccc3)cc2/C=C/C(=O)NNC(=O)Nc2ccc(C)cc2)cc1` as the compound, how does the growth read?
The growth was 43%.

With `C/C(Cc1ccc(Cl)cc1)=C(\c1ccc(OCCCN(C)C)cc1)c1ccc(OC(=O)Cc2ccccc2)cc1` as the compound, how does the growth read?
Its growth is 77.3%.

How did the growth turn out when `CCOC(=O)C(=CNc1cnc(Nc2ccc(N3CCOCC3)cc2)nc1Oc1ccc(OC)cc1)C(=O)OCC` was run?
Its growth is 60.5%.

Which growth does the source give for `CC[N+]1(CC)CC[N+]2(CCCC(C)CC2)CC1` (centres undefined) here?
Its growth is 105%.

Which growth does the source give for `CCNc1nc(O)c(/C=C2\C=Nc3ncccc32)s1` here?
Its growth is -6% (active).

How did the growth turn out when `COc1cc(/C=N/Nc2ccc(Br)cc2)cc(OC)c1OC` was run?
The growth was 44.1%.
